Bioassay records deposited in PubChem BioAssay by several laboratories.
In the library only some 32% were active in any assay of this set; here they are far more common.
PostGolgi yeast: growth inhibition of a yeast mutant, post-Golgi transport screen; post-Golgi transport phenotypic cell assay; inhibition, % at 10 µM; 0.9% of 98,000 active;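 note: yeast cells grown in 1536-well plates; yeast grown about 18 h at 30C before absorbance read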
PostGolgi ctrl: yeast control strain growth, post-Golgi counter-screen | efflux-deficient yeast background strain, growth absorbance A615, 16 h | inhibition, % at 10 µM | 5% of 98,000 active | AID 738
CYP2C19 inh: blocks human cytochrome P450 2C19 | P33261 | CYP2C19 Supersomes, luciferin-H EGE luminescence, 30 min | inhibition, % at 5 µM | 21% of 96,000 active;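 active = CYP2C19 inhibition above a set limit at 5 µM in the primary screen, cut at about 50% in these data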
CYP2C9 act: activators of human CYP2C9 | 1.4% of 96,000 active | activation factor at 5 µM | recombinant CYP2C9, luciferin-H conversion, luminescence; active compounds read high; factor 1 = untreated enzyme, 0 = blocked;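 active = activation factor of 2 or more for CYP2C9 at a 5 µM dose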
Target sequence (P11712 whole entry, looked up): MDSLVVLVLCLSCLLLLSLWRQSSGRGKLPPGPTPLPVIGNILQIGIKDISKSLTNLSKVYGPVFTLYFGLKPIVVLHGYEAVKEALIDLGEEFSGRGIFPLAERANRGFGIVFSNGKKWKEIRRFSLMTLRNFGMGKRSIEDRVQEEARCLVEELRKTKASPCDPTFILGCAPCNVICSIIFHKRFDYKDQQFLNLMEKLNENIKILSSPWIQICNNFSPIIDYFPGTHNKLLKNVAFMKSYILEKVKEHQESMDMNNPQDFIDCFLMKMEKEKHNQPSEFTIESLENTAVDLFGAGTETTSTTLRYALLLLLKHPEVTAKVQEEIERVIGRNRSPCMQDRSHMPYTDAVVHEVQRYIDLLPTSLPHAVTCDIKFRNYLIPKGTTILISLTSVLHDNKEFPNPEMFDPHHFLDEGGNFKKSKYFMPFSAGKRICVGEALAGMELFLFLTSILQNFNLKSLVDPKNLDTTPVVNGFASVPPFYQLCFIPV
CYP2C19 activ: cytochrome P450 2C19 (human) activation; activation factor at 5 µM; recombinant CYP2C19, luciferin-H EGE luminescence; active compounds read high; 0 = fully inhibited enzyme, 1 = untreated enzyme; 96,000 tested, under 10 active; P33261;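 active = activation factor of at least 2 at 5 µM in the primary screen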
CYP2C9 inhib: blocks human cytochrome P450 2C9. P11712. CYP2C9 Supersomes, luciferin-H conversion, luminescence. inhibition, % at 5 µM. 20% of 96,000 active;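 active = blocking of liver enzyme CYP2C9 beyond about 50% at 5 µM, limit read from the data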
Numbers stand for hits. Cut-off read from the data, not from the text of the source, unless noted: active = inhibition above about 30%; inactive = the rest.

What do the screens show for `COc1ccc(N(CC(=O)Nc2ccc(S(=O)(=O)N3CCCC3)cc2)S(C)(=O)=O)cc1OC`?
PostGolgi yeast: inactive; PostGolgi ctrl: inactive

What do the screens show for `Cc1cc(N2CCCCC2)nc(SCc2ccc(C#N)cc2)n1`?
PostGolgi yeast: inactive; PostGolgi ctrl: 40; CYP2C19 inh: inactive; CYP2C9 act: inactive; CYP2C19 activ: inactive; CYP2C9 inhib: 63

What do the screens show for `CCCCCOc1ccc(CN2CCOCC2)cc1Cl`?
PostGolgi yeast: 95; PostGolgi ctrl: 55; CYP2C19 inh: 76; CYP2C9 act: inactive; CYP2C19 activ: inactive; CYP2C9 inhib: 55

How did COc1cccc(N2CCN(c3ncnc4c3[nH]c3ccc(F)cc34)CC2C)c1 (stereo unspecified) do in these assays?
PostGolgi yeast: 66; PostGolgi ctrl: 96; CYP2C19 inh: 59; CYP2C9 act: inactive; CYP2C19 activ: inactive; CYP2C9 inhib: 60

How did Cc1cc(C(=O)OCCN2C(=O)c3ccccc3C2=O)c2ccccc2n1 do in these assays?
PostGolgi yeast: inactive; PostGolgi ctrl: inactive; CYP2C19 inh: 68; CYP2C9 act: inactive; CYP2C19 activ: inactive; CYP2C9 inhib: 75

Results for Cc1nn(Cc2n[nH]c(=S)n2Cc2ccccc2)c(C)c1Cl ?
PostGolgi yeast: inactive; PostGolgi ctrl: inactive; CYP2C19 inh: 53; CYP2C9 act: inactive; CYP2C19 activ: inactive; CYP2C9 inhib: inactive

What do the screens show for `Cc1ncc(N=Nc2ccc(F)cc2)c(-c2ccc(Cl)cc2)n1`?
PostGolgi yeast: inactive; PostGolgi ctrl: inactive; CYP2C19 inh: inactive; CYP2C9 act: inactive; CYP2C19 activ: inactive; CYP2C9 inhib: inactive

Results for COCCNC(=O)c1onc(CSc2cc(C)ccc2C)c1C(=O)O ?
PostGolgi yeast: inactive; PostGolgi ctrl: inactive; CYP2C19 inh: inactive; CYP2C9 act: inactive; CYP2C19 activ: inactive; CYP2C9 inhib: inactive

How did Cc1sc2nc(CN3CCN(S(=O)(=O)c4cccc5nonc45)CC3)[nH]c(=O)c2c1C do in these assays?
PostGolgi yeast: inactive; PostGolgi ctrl: inactive; CYP2C19 inh: inactive; CYP2C9 act: inactive; CYP2C19 activ: inactive; CYP2C9 inhib: inactive

What do the screens show for `CCOC(=O)/C(C#N)=C/c1ccc(OC)c(OC)c1`?
PostGolgi yeast: inactive; PostGolgi ctrl: inactive; CYP2C19 inh: inactive; CYP2C9 act: inactive; CYP2C19 activ: inactive; CYP2C9 inhib: inactive

Results for CCOC(=O)C(Sc1ncnc2c1sc1nc(N3CCOCC3)c3c(c12)CCCC3)c1ccccc1 (stereo unspecified) ?
PostGolgi yeast: inactive; PostGolgi ctrl: inactive; CYP2C19 inh: inactive; CYP2C9 act: inactive; CYP2C19 activ: inactive; CYP2C9 inhib: inactive

Results for COc1ccc(C2NC(=O)c3n[nH]c(C)c32)c(OC)c1 (stereo unspecified) ?
PostGolgi yeast: inactive; PostGolgi ctrl: inactive; CYP2C19 inh: inactive; CYP2C9 act: inactive; CYP2C19 activ: inactive; CYP2C9 inhib: inactive

What do the screens show for `Cc1noc(C)c1COC(=O)Cc1ccc(Cl)cc1`?
PostGolgi yeast: inactive; PostGolgi ctrl: inactive; CYP2C19 inh: 92.5; CYP2C9 act: inactive; CYP2C19 activ: inactive; CYP2C9 inhib: 55.4

Results for Cc1ccc(N=Cc2ccc[nH]2)c(O)c1 ?
PostGolgi yeast: inactive; PostGolgi ctrl: inactive; CYP2C19 inh: inactive; CYP2C9 act: inactive; CYP2C19 activ: inactive; CYP2C9 inhib: inactive

Results for CCCCOC(=O)CCn1[nH]c(=O)c2ccccc2c1=O ?
PostGolgi yeast: inactive; PostGolgi ctrl: inactive; CYP2C19 inh: 84; CYP2C9 act: inactive; CYP2C19 activ: inactive; CYP2C9 inhib: 92

Results for CCn1c(C(=O)NC(C)c2ccc3c(c2)OCCO3)cc2sccc21 (stereo unspecified) ?
PostGolgi yeast: inactive; PostGolgi ctrl: inactive; CYP2C19 inh: inactive; CYP2C9 act: inactive; CYP2C19 activ: inactive; CYP2C9 inhib: inactive

Results for O=C(CCCSc1ccccc1)Nc1nc(-c2ccccn2)cs1 ?
PostGolgi yeast: inactive; PostGolgi ctrl: inactive; CYP2C19 inh: inactive; CYP2C9 act: inactive; CYP2C19 activ: inactive; CYP2C9 inhib: inactive

How did CCOC(=O)c1c(C)oc2c1c(C(c1cccnc1)N1CCN(C)CC1)c(O)c1ccccc12 (stereo unspecified) do in these assays?
CYP2C19 inh: 63; CYP2C9 act: inactive; CYP2C19 activ: inactive; CYP2C9 inhib: inactive

How did CSc1ccccc1NC(=O)c1cc(C)on1 do in these assays?
PostGolgi yeast: inactive; PostGolgi ctrl: inactive; CYP2C19 inh: inactive; CYP2C9 act: 2.4; CYP2C19 activ: inactive; CYP2C9 inhib: inactive

Results for CCn1cnc2sc(-c3ccccc3)cc2c1=O ?
PostGolgi yeast: inactive; PostGolgi ctrl: inactive; CYP2C19 inh: inactive; CYP2C9 act: inactive; CYP2C19 activ: inactive; CYP2C9 inhib: 71

How did Cc1ccccc1P(=O)(CO)c1ccccc1C do in these assays?
PostGolgi yeast: inactive; PostGolgi ctrl: inactive; CYP2C19 inh: inactive; CYP2C9 act: inactive; CYP2C19 activ: inactive; CYP2C9 inhib: inactive

How did C=CCc1ccc(OCCCOc2ccc(C)cc2OC)c(OC)c1 do in these assays?
PostGolgi yeast: inactive; PostGolgi ctrl: inactive; CYP2C19 inh: 59.0; CYP2C9 act: inactive; CYP2C19 activ: inactive; CYP2C9 inhib: inactive

Results for CCC1CCc2c(sc(NC(=O)c3ccoc3C)c2C(N)=O)C1 (stereo unspecified) ?
PostGolgi yeast: inactive; PostGolgi ctrl: 30; CYP2C19 inh: inactive; CYP2C9 act: inactive; CYP2C19 activ: inactive; CYP2C9 inhib: inactive

What do the screens show for `COc1ccc(-n2c(Cc3cccn3C)nnc2SCC(=O)Nc2cccc(Cl)c2)cc1`?
PostGolgi yeast: inactive; PostGolgi ctrl: inactive; CYP2C19 inh: inactive; CYP2C9 act: inactive; CYP2C19 activ: inactive; CYP2C9 inhib: 85.4

Results for Cc1cc2cc(C(c3nnnn3Cc3ccco3)N3CCc4ccccc4C3)c(=O)[nH]c2cc1C (stereo unspecified) ?
PostGolgi yeast: inactive; PostGolgi ctrl: inactive; CYP2C19 inh: inactive; CYP2C9 act: inactive; CYP2C19 activ: inactive; CYP2C9 inhib: inactive

Results for COc1ccc(OC)c(NC(=O)Nc2ccccc2C)c1 ?
PostGolgi yeast: inactive; PostGolgi ctrl: inactive; CYP2C19 inh: 67; CYP2C9 act: inactive; CYP2C19 activ: inactive; CYP2C9 inhib: inactive

How did Cc1n[nH]c(C)c1S(=O)(=O)N1CCCCCC1 do in these assays?
PostGolgi yeast: inactive; PostGolgi ctrl: inactive; CYP2C19 inh: inactive; CYP2C9 act: inactive; CYP2C19 activ: inactive; CYP2C9 inhib: inactive

How did COc1ccc(S(=O)(=O)N2CCCN(CC(=O)Nc3ccc(OC)c(Cl)c3)CC2)cc1 do in these assays?
PostGolgi yeast: inactive; PostGolgi ctrl: inactive; CYP2C19 inh: 59; CYP2C9 act: inactive; CYP2C19 activ: inactive; CYP2C9 inhib: inactive

What do the screens show for `c1cc2c(cc1C1CCCN1)OCCCO2` (stereo unspecified)?
PostGolgi yeast: inactive; PostGolgi ctrl: inactive; CYP2C19 inh: inactive; CYP2C9 act: inactive; CYP2C19 activ: inactive; CYP2C9 inhib: inactive

What do the screens show for `COc1cccc(CNC(=O)CCS(=O)(=O)c2cccc3nonc23)c1`?
PostGolgi yeast: inactive; PostGolgi ctrl: inactive; CYP2C19 inh: inactive; CYP2C9 act: inactive; CYP2C19 activ: inactive; CYP2C9 inhib: inactive

What do the screens show for `COC(=O)c1cc2occc2n1CC(=O)Nc1ccc(OC)c(OC)c1`?
PostGolgi yeast: inactive; PostGolgi ctrl: inactive; CYP2C19 inh: inactive; CYP2C9 act: inactive; CYP2C19 activ: inactive; CYP2C9 inhib: inactive
